The nature of assay [1]: qHTS assay to identify small molecule antagonists of the glucocorticoid receptor (GR) signaling pathway - cell viability counter screen (AID 720693). Note: nearly all actives have a fitted effect of over 55% in size. A general note: qHTS replaces the single test concentration by a dilution series.
Assay [2] in a line: qHTS assay for identifying genotoxic compounds that show differential cytotoxicity against isogenic chicken DT40 cell lines with known DNA damage response pathways - wild type cell line (AID 743012). Note: nearly all actives have a fitted effect of over 60% in size. In a few lines:
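Wild type DT40, 300 cells/well, ~0.5 h settle at 37 C/5% CO2; compounds in DMSO added by pintool; 40 h at 37 C/5% CO2; CellTiter-Glo, 30 min RT; luminescence.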

Assay [3] is described as follows: qHTS assay for identifying genotoxic compounds that show differential cytotoxicity against isogenic chicken DT40 cell lines with known DNA damage response pathways - Rev3 mutant cell line (AID 743014). Note: nearly all actives have a fitted effect of over 55% in size. Note: potency is the fitted concentration of half-maximal effect.
Assay [4] can be described thus: qHTS assay for identifying genotoxic compounds that show differential cytotoxicity against isogenic chicken DT40 cell lines with known DNA damage response pathways - Rad54/Ku70 mutant cell line (AID 743015). Note: nearly all actives have a fitted effect of over 60% in size. Note: potency is the fitted concentration of half-maximal effect.
The nature of assay [5]: qHTS assay to identify small molecule antagonists of the androgen receptor (AR) signaling pathway - cell viability counter screen (AID 743033; note: nearly all actives have a fitted effect of over 45% in size).
Assay [6] is described as follows: qHTS assay to identify small molecule antagonists of the androgen receptor (AR) signaling pathway using the MDA cell line - cell viability counter screen (AID 743041; note: nearly all actives have a fitted effect of over 45% in size). In a few lines:
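MDA-kb2 AR-luc cells (MMTV-luciferase, AR/GR responsive) treated with compounds plus R1881 agonist for 16 h at 37C. CellTiter-Fluor added at 15.5 h; fluorescence read after 30 min in the same wells.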

A short description of assay [7]: qHTS assay to identify small molecule antagonists of the thyroid receptor (TR) signaling pathway - cell viability counter screen (AID 743064). Note: nearly all actives have a fitted effect of over 50% in size. Note: potency is the fitted concentration of half-maximal effect. In a few lines:
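Rat GH3 pituitary tumor cells stably expressing two TR response elements driving luciferase were plated, rested 4 h, then dosed with library compounds and T3 (1 nM final). After 23.5 h at 37 °C, CellTiter-Fluor was added for 30 min and fluorescence recorded.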

The nature of assay [8]: qHTS assay to identify small molecule antagonists of the thyroid receptor (TR) signaling pathway (AID 743065). Note: nearly all actives have a fitted effect of over 55% in size. Note: potency is the fitted concentration of half-maximal effect. The essentials:
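GH3.TRE-Luc rat pituitary cells (two TREs driving luciferase) were dosed with compound, then stimulated with 1 nM T3 (final) for 23.5 h at 37 C. ONE-Glo luminescence was the read-out, with CellTiter-Fluor fluorescence as the cytotoxicity counter-screen.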

Assay [9] relates to thyroid hormone receptor (rat, GH3 cells). The experiment in a line: qHTS assay to identify small molecule agonists of the thyroid receptor (TR) signaling pathway (AID 743066; calls by dose curve).
In assay [10] the target is Estrogen receptor (Homo sapiens) (UniProt P03372). The experiment in a line: qHTS assay to identify small molecule antagonists of the estrogen receptor alpha (ER-alpha) signaling pathway (AID 743069; active = well fitted curve in the direction sought with a large enough effect in the signal ratio in the repeat runs, not every such curve was filed as active; the % refers to the signal ratio). The essentials:
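HEK293 ER-alpha-UAS-bla GripTite cells, held overnight in 2% charcoal-stripped FBS, 5,000 cells/well, preincubated 4 h, then compound plus 17beta-estradiol for 18 h at 37C. Beta-lactamase read by LiveBLAzer B/G FRET substrate, 2 h at room temperature.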

Assay [11] can be described thus: qHTS assay to identify small molecule antagonists of the estrogen receptor alpha (ER-alpha) signaling pathway - cell viability counter screen (AID 743074; calls by dose curve;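 note: HEK293 cells carrying ER-alpha-UAS-bla reporter stimulated with 17beta-estradiol; nearly all actives have a fitted effect of over 45% in size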).
For assay [12], the target named is Estrogen receptor (Homo sapiens) (UniProt P03372). Nature of the assay: qHTS assay to identify small molecule agonists of the estrogen receptor alpha (ER-alpha) signaling pathway (AID 743075; calls by dose curve).
Assay [13] shares this target. Nature of the assay: qHTS assay to identify small molecule agonists of the estrogen receptor alpha (ER-alpha) signaling pathway using the BG1 cell line (AID 743079). Note: nearly all actives have a fitted effect of over 20% in size. Note: potency is the fitted concentration of half-maximal effect.
A short description of assay [14]: qHTS assay to identify small molecule antagonists of the estrogen receptor alpha (ER-alpha) signaling pathway using the BG1 cell line (AID 743080; calls by dose curve;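 note: BG1 cells stimulated with 17beta-estradiol alongside compound; nearly all actives have a fitted effect of over 25% in size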; note: potency is the fitted concentration of half-maximal effect). In a few lines: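 Seeding, 24 h rest, compound transfer from DMSO, 17beta-estradiol addition, 21.5 h incubation, CellTiter-Fluor (30 min, 37 C), then ONE-Glo (30 min, room temperature): this sequence was run on BG1-Luc-4E2 reporter cells.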

Assay [15] can be described thus: qHTS assay to identify small molecule antagonists of the estrogen receptor alpha (ER-alpha) signaling pathway using the BG1 cell line - cell viability counter screen (AID 743081).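 Note: compound given together with 17beta-estradiol as the ER stimulus; series mostly up to about 70 µM; nearly all actives have a fitted effect of over 45% in size.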
Assay [16] addresses Aromatase (Homo sapiens) (UniProt P11511). Nature of the assay: qHTS assay to identify aromatase inhibitors (AID 743083). Note: series mostly up to about 70 µM; nearly all actives have a fitted effect of over 55% in size.
Assay [17] has as its target Androgen receptor (Homo sapiens) (UniProt P10275). The experiment in a line: qHTS assay to identify small molecule antagonists of the androgen receptor (AR) signaling pathway (AID 743035; active = well fitted inhibition curve with a large enough effect in the signal ratio in the repeat runs, not every such curve was filed as active; the % refers to the signal ratio). In a few lines: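 Fluorescence from a beta-lactamase FRET substrate (LiveBLAzer B/G, 2 h, room temperature) measured inhibition of R1881-stimulated signaling in GeneBLAzer AR-UAS-bla HEK293 cells exposed to compound for 16 h at 37C.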

Assay [18] shares this target. The experiment in a line: qHTS assay to identify small molecule agonists of the androgen receptor (AR) signaling pathway (AID 743036; active = well fitted activation curve with a large enough effect in the signal ratio in the repeat runs, with a control signal flat, not every such curve was filed as active; the % refers to the signal ratio). The essentials:
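Quantitative HTS of the Tox21 10K library in HEK293 cells bearing a stably integrated UAS-controlled beta-lactamase reporter. Compound exposure lasted 16 h at 37C. Reporter activity was detected by FRET substrate fluorescence after 2 h at room temperature.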

Assay [19] has the same target. The experiment in a line: qHTS assay to identify small molecule agonists of the androgen receptor (AR) signaling pathway using the MDA cell line (AID 743040; note: nearly all actives have a fitted effect of over 20% in size). In a few lines: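 MDA-kb2 breast carcinoma cells carrying MMTV-luciferase (responsive to AR and GR), plated 5 h then treated 16 h with compounds at 37C, 0% CO2. Read-out was ONE-Glo luminescence after 30 min at room temperature.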

The target is the same in assay [20]. Nature of the assay: qHTS assay to identify small molecule antagonists of the androgen receptor (AR) signaling pathway using the MDA cell line (AID 743042; note: nearly all actives have a fitted effect of over 55% in size; note: potency is the fitted concentration of half-maximal effect). The essentials: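 MDA-kb2 breast carcinoma cells carrying MMTV-luciferase (AR/GR responsive) were co-treated with compounds and the agonist R1881 for 16 h at 37C. Inhibition read as ONE-Glo luminescence; CellTiter-Fluor fluorescence measured in parallel for cytotoxicity.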

Values joined by “and” are separate entries in the source; they are usually repeats but may differ in a detail not shown here. Equal values may be shown once. Inconclusive results are not listed. Some compounds were tested as several samples or in several runs, with calls that do not always agree. Active and inactive are the calls of the source. Unless noted, calls come from the whole dose curve; as a rule, active = well fitted curve in the direction sought with a large enough effect in the repeat runs; inconclusive = weak or mixed curves; inactive = no such curve, though single readings can be large; an effect the other way counts as inactive or inconclusive.

Chain of Androgen receptor (Homo sapiens) (P10275 whole entry, looked up): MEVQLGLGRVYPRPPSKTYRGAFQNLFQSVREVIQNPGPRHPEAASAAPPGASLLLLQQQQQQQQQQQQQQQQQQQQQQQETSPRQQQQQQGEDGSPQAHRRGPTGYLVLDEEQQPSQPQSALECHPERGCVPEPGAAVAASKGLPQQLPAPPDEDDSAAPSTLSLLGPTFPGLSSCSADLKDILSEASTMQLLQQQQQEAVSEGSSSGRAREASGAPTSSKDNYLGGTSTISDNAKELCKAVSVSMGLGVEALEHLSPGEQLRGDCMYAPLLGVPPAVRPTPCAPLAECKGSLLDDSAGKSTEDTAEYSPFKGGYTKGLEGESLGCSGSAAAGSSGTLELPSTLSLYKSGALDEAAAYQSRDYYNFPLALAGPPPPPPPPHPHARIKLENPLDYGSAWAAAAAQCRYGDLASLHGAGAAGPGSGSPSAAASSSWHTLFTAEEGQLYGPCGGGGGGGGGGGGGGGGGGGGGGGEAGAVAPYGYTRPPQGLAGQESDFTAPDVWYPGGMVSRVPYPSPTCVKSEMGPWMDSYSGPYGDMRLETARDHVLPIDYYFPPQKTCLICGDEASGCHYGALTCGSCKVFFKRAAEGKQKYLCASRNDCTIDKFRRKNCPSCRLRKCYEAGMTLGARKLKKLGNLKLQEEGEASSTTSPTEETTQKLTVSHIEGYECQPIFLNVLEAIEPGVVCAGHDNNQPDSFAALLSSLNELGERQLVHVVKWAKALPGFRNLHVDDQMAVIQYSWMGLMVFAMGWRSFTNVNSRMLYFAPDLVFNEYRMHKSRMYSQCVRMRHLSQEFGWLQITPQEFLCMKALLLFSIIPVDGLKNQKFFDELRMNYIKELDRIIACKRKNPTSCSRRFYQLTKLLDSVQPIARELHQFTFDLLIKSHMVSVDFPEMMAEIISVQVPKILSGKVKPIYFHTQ
Chain of Aromatase (Homo sapiens) (P11511 whole entry, looked up): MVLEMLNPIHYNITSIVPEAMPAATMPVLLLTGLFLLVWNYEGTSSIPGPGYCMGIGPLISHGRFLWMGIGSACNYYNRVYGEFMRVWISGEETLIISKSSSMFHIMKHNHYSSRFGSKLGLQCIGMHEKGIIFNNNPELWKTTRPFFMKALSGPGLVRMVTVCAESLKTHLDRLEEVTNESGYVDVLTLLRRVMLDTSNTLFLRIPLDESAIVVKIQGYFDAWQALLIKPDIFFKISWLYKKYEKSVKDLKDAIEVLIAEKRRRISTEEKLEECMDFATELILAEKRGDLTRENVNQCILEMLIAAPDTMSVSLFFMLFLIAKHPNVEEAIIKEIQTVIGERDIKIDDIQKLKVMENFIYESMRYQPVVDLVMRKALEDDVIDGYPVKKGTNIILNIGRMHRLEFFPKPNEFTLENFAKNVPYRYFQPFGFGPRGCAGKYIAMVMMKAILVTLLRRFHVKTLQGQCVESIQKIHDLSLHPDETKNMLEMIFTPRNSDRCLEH
Chain of Estrogen receptor (Homo sapiens) (P03372 whole entry, looked up): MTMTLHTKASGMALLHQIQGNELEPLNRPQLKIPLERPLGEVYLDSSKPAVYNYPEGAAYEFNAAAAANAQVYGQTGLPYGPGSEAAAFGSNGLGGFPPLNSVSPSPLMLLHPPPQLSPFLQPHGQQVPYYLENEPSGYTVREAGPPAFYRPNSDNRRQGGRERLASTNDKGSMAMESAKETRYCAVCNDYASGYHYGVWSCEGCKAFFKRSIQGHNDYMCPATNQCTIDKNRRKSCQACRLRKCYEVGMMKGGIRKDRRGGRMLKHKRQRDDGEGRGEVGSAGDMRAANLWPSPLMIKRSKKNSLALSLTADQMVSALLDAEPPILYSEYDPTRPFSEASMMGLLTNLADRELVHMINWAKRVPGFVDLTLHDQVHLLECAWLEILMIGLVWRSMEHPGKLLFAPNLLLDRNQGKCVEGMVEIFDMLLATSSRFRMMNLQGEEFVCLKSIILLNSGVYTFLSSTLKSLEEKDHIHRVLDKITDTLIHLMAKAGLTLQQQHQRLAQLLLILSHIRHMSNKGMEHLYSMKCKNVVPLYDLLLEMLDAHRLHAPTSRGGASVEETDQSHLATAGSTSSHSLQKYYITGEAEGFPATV

Consider `N[C@@H](Cc1c[nH]c2ccc(O)cc12)C(=O)O`, for which the Potency entry in assay [1], in assay [2], in assay [3], in [4], in [6] and in assay [7] was “inactive” in each case. Moreover, the Potency entry in assay [8], in assay [10], in assay [12], in [13], in assay [14] and in assay [15] was “inactive” in each case. Moreover, in [16], the Potency result was “inactive”. Besides, the molecule was called inactive in assay [5], in [9] and in [11].

On to `NCCNc1cccc2ccccc12`, for which the Potency entry in assay [1], in [2], in assay [4], in assay [17], in assay [19] and in assay [6] was “inactive” in each case. Further, the Potency result in assay [16] was “inactive”. Besides, the Potency entry in assay [3] was “inactive and 54.4 µM (active)”; in assay [20], “inactive and 54.4 µM (active)”; in assay [7], 27.3 µM (active) and 29.9 µM (active); in assay [8], 26.6 µM (active) and 54.4 µM (active) and 59.6 µM (active). The molecule was called inactive in [5], in assay [18], in assay [9] and in [11].

Turning to `CCN1CCCC1=O`, the Potency entry in [1], in [2], in assay [3], in assay [4], in [6] and in assay [7] was “inactive” in each case. In addition, the Potency result in assay [8], in assay [10], in [12], in assay [13], in [14] and in assay [15] was “inactive” in each case. Moreover, the Potency result in assay [16] was “inactive”. The call in assay [5], in assay [9] and in assay [11] was inactive.

For the molecule `Cc1c(N(C)C)c(=O)n(-c2ccccc2)n1C`, the Potency result in assay [1], in assay [2], in [3], in assay [4], in [6] and in [7] was “inactive” in each case. Further, the Potency result in assay [8], in [10], in assay [12], in assay [13], in [14] and in assay [15] was “inactive” each time. Further, the Potency result in [16] was “inactive”. The outcome in assay [5], in assay [9] and in assay [11] was inactive.

In the case of `C[C@]12C=CC(=O)C=C1CC[C@@H]1[C@@H]2C(=O)C[C@@]2(C)[C@H]1CC[C@]2(O)C(=O)CO`, the Potency result in assay [1], in [2], in [4], in [6], in assay [7] and in assay [8] was “inactive” each time. For the same molecule, the Potency result in assay [10], in assay [12], in [14], in assay [15] and in assay [16] was “inactive” in each case. For the same molecule, the Potency entry in assay [3] was “inactive and 4.86 µM (active)”; in assay [13], “inactive and 54.5 µM (active)”. In addition, the molecule was called inactive in [5], in assay [9] and in assay [11].

On to `CCCCCCCCOc1ccc(C(=O)c2ccccc2)c(O)c1`, for which the Potency entry in [1], in assay [2], in [6], in assay [7], in [8] and in assay [10] was “inactive” in each case. The Potency result in assay [12], in assay [13], in assay [15] and in assay [16] was “inactive” in each case. Also, the Potency entry in assay [3] was “inactive and 61.1 µM (active)”; in [4], “inactive and 68.6 µM (active)”; in [14] it was 12.3 µM (active) and 12.2 µM (active). For the same molecule, the molecule was called inactive in [5], in assay [9] and in [11].

On to `Cc1cccc2ccccc12`, for which the Potency entry in assay [1], in assay [2], in [3], in assay [4], in [6] and in assay [7] was “inactive” in each case. For the same molecule, the Potency result in assay [8], in assay [10], in [12], in assay [13], in assay [14] and in assay [15] was “inactive” throughout. In [16], the Potency result is “inactive”. In addition, the result in assay [5], in assay [9] and in [11] was inactive.

Regarding `C=C(C)C(N)=O`, the Potency entry in [1], in assay [2], in [3], in [4], in assay [6] and in [7] was “inactive” in each case. Also, the Potency result in [8], in [10], in assay [12], in assay [13], in assay [14] and in [15] was “inactive” throughout. Besides, the Potency result in [16] is “inactive”. Besides, the outcome in assay [5], in assay [9] and in assay [11] was inactive.

Regarding `COc1ccccc1NC(=O)CC(C)=O`, the Potency entry in [1], in assay [2], in [3], in [4], in [6] and in assay [7] was “inactive” each time. Moreover, the Potency entry in [8], in [10], in assay [12], in [13], in assay [14] and in assay [15] was “inactive” throughout. For the same molecule, the Potency result in assay [16] was “inactive”. In addition, the call in assay [5] and in assay [9] was inactive.

For `COc1cc(O)c(C(=O)c2ccccc2)cc1S(=O)(=O)O`, the Potency result in assay [1], in [2], in assay [3], in assay [4], in assay [17] and in [6] was “inactive” throughout. Besides, the Potency result in assay [20], in [7], in [8], in assay [10], in [12] and in assay [13] was “inactive” throughout. Also, the Potency result in assay [14], in assay [15] and in [16] was “inactive” in each case. The molecule was classed as inactive in [5], in [18], in assay [9] and in assay [11].

As to `C[C@]12C[C@H](O)[C@H]3[C@@H](CCC4=CC(=O)CC[C@@]43C)[C@@H]1CC[C@@H]2C(=O)CO`, the Potency result in [1], in [2], in [3], in assay [6], in [7] and in [8] was “inactive” throughout. Besides, the Potency result in assay [10], in assay [12], in [13], in assay [14], in assay [15] and in [16] was “inactive” in each case. Further, the Potency in assay [4] is 48.6 µM (active). The molecule was classed as inactive in assay [5], in assay [9] and in assay [11].

For the molecule `CC(=O)Oc1ccccc1C(=O)O`, the Potency entry in assay [1], in assay [2], in assay [3], in assay [4], in assay [17] and in [19] was “inactive” throughout. Further, the Potency entry in assay [6], in [20], in [7], in assay [10], in assay [12] and in assay [13] was “inactive” throughout. Also, the Potency entry in assay [14], in [15] and in assay [16] was “inactive” throughout. Moreover, the call in assay [5], in [18] and in assay [11] was inactive.

Regarding `C=CCOC(=O)CC(C)C`, the Potency result in [1], in assay [2], in [3], in assay [4], in assay [6] and in [7] was “inactive” each time. Moreover, the Potency result in [8], in assay [10], in assay [12], in [13], in assay [14] and in [15] was “inactive” in each case. In assay [16], the Potency result is “inactive”. The molecule was called inactive in assay [5], in [9] and in assay [11].

For `Oc1cccc(O)c1`, the Potency entry in assay [1], in assay [2], in assay [3], in assay [4], in assay [6] and in assay [7] was “inactive” in each case. Besides, the Potency result in assay [8], in assay [10], in assay [12], in assay [13], in assay [14] and in assay [15] was “inactive” in each case. The Potency result in assay [16] was “inactive”. Also, the call in assay [5], in assay [9] and in [11] was inactive.
